In the library only some 3.5% were active in any assay of this set; here they are far more common.
GPR151 activ: activators of human GPR151; Q8TDV0; activation, % at 11.2 µM; hit rate 1% among 650,000; PathHunter beta-arrestin GPR151 cells, luminescence; in the data active = activation above about 4.9%;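 note: 0% = median of compound wells and 100% = cells with positive control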
Target sequence (Q8TDV0 whole entry, looked up): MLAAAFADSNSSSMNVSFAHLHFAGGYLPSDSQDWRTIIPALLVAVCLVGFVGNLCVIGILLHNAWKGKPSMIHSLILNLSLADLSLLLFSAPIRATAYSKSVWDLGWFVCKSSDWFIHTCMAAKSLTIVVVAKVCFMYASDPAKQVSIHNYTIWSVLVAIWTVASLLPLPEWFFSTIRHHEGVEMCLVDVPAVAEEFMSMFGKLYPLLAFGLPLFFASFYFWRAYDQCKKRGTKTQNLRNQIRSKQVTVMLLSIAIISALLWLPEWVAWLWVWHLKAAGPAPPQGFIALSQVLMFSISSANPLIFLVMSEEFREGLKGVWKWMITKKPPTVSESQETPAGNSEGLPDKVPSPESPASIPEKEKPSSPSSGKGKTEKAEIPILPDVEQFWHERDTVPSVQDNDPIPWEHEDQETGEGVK
MITF primary: human MITF inhibition, primary screen. inhibition, % at 2.6 µM. hit rate 0.91% among 650,000. O75030. AlphaScreen MITF homodimerization, bead proximity signal; in the data active = inhibition above about 50%;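 note: 0% = vehicle wells with protein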
TEAD-YAP inh: TEAD-YAP interaction inhibition; HEK-TIYL cells, TEAD-Gal4/YAP UAS-luciferase luminescence; inhibition, % at 9.12 µM; hit rate 1.4% among 640,000; in the data active = inhibition above about 32%;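 note: 0% = median of test compound wells and 100% = reference inhibitor wells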
FBW7 act: human FBW7 E3 ligase activation, primary screen; Q969H0; AlphaScreen FBW7–phospho-cyclin E peptide binding, activator screen; normalized activity (activation), % at 26.1 µM; hit rate 0.13% among 650,000; in the data active = normalized activity above about 1.9%;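 note: purified mutant Fbw7 with reduced substrate affinity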
MITF confirm: confirmation of human MITF inhibitors; shares compounds with MITF primary; AlphaScreen MITF homodimerization, biotin/His-MITF beads; inhibition, % at 2.6 µM; hit rate 16% among 4,700; AID 1259372;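 active = inhibition above a cutoff derived from the DMSO control wells, cut at about 28% in these data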;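 note: 0% = MITF dimer wells with DMSO only; inhibitors lower the bead chemiluminescence by keeping MITF from dimerizing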
AlphaScreen DR: counter-screen: compounds optically interfering with AlphaScreen; shares compounds with MITF primary; AlphaScreen optical interference counterscreen, cell-free; IC50, µM; hit rate 6% among 480; AID 1259373; call rule not given here
AS interf ctr: optically interferes with AlphaScreen signal | shares compounds with MITF primary | LysRS AlphaScreen counterscreen, signal interference, triplicate | AID 1259376 | inhibition, % at 2.6 µM | hit rate 7.6% among 4,700;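 active = inhibition above a cutoff derived from the DMSO control wells, cut at about 30% in these data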
An asterisk follows results filed as active; · = no result given.

SMILES	GPR151 activ	MITF primary	TEAD-YAP inh	FBW7 act	MITF confirm	AS interf ctr	others
COC1(OC)N=C(N)C2(C#N)C(c3cccc(C)c3)C12C#N (centres undefined)	0	52*	2	0	8	-2
Cc1ccc(S(=O)(=O)CCc2nnc(-c3ccc(F)cc3)o2)cc1	-1	-4	-3	0	·	·
Cn1cnnc1-c1ccc(Nc2nccc(-c3cccc(Nc4ccccc4)c3)n2)cc1	-2	9	2	1	·	·
O=C(Nc1ccccc1)NC(Cc1c[nH]c2ccccc12)C(=O)NCc1cccs1 (centres undefined)	-1	28	10	0	·	·
Cc1ccc(-n2ncc3c(Nc4ccc5ccccc5c4)ncnc32)cc1	1	12	7	0	·	·
Cc1cc(NC(=O)c2ccc(Br)cc2)ccc1O	0	75*	80*	0	17	14
Cc1ccc(C2=CC(c3ccc(Cl)cc3)n3nc(CCCO)nc3N2)cc1 (centres undefined)	-1	16	7	0	·	·
COCCn1c(C)nnc1SCC(N)=O	-1	83*	16	1	6	5
CCC(C)N(C(=O)c1ccc([N+](=O)[O-])cc1)C(C)CC (centres undefined)	-2	-18	2	0	·	·
Cc1cc(NCc2ccccc2F)n2ncnc2n1	0	51*	0	2	3	11
O=C(Nc1ccccc1Cl)C1CC2CCCN2C12C(=O)Nc1ccccc12 (centres undefined)	0	1	-1	0	·	·
C[C@@H](O)[C@@H]1NC(=O)[C@H]2CN(C(=O)NC3CCCCC3)CCN2C1=O	-1	80*	1	0	73*	-5	AlphaScreen DR=>6.5
COc1ccc(C(=O)N2CCN(C(=O)c3cccnc3)CC2)cc1	0	6	7	0	·	·
C/C(=N\NC(=O)c1cc(C(C)C)[nH]n1)c1cccs1	2	-15	-23	0	·	·
COc1cccc(CN2CCN(C(=O)c3cccc(F)c3)CC2)c1	1	44	10	0	·	·
COc1ccc(CN2CCN(Cc3ccc(OC)c(OC)c3)CC2)cc1	0	74*	18	0	-8	-2
COC(=O)C(NCC(=O)NCc1ccc(Cl)cc1)C(C)C (centres undefined)	-1	66*	5	0	15	19
O=C(N/N=C/c1ccccn1)C1=NNC(=O)C1CCO (centres undefined)	0	65*	-6	-1	31*	96*
CC1=C(C(=O)OC(C)C)C(c2ccc(Cl)c(Cl)c2)NC(=O)N1C (centres undefined)	1	1	-3	0	·	·
COc1ccccc1NC(=O)CN1CCN(Cc2nc3ccccc3n2C)CC1	-1	67*	-8	-1	9	14
COc1ccccc1NC(=O)C1=C(C)NC(SCc2cccc3ccccc23)=C(C#N)C1c1ccccc1Cl (centres undefined)	-1	-11	4	0	·	·
O=C(c1cccc(F)c1)N1CCN(Cc2cccnc2)CC1	0	87*	-3	0	-4	0
O=[N+]([O-])c1ccccc1CN1CCN(CC2CC=CCC2)CC1 (centres undefined)	0	66*	-13	0	-5	3
O=S(=O)(N=S(=O)(/C=C/c1ccccc1)c1ccccc1)c1ccccc1 (centres undefined)	0	84*	35*	0	28*	9	AlphaScreen DR=>5.4
O=C(Nc1ccc(Br)cc1)Nc1cccc(Cl)c1	0	57*	-30	1	1	6
SMILES	GPR151 activ	MITF primary	TEAD-YAP inh	FBW7 act	MITF confirm	AS interf ctr	others
O=C1N[C@H](Cc2ccc(O)cc2)C(=O)N2CCN(C(=O)NCc3ccccc3)C[C@H]12	-1	75*	-10	0	72*	-11	AlphaScreen DR=>6.5
COc1ccc(CNC2CC(=O)N(c3ccc(Cl)cc3)C2=O)cc1OC (centres undefined)	-1	-2	-1	0	·	·
COc1cc(NC(=O)NC(C)C)c2ncccc2c1	-2	8	21	0	·	·
COc1ccc(Br)cc1/C=C1N=C(/C=C/c2ccc(Cl)cc2Cl)OC\1=O	1	11	5	0	·	·
C=CCc1cc(Cl)ccc1OCCOCCNCCOC	1	56*	3	0	42*	0	AlphaScreen DR=>6.5
CCOc1ccc(CN2CCN(S(=O)(=O)c3ccc(OC)cc3)CC2)cc1	-1	57*	8	0	-4	-1
CC(NCCN(C)C)C(=O)Nc1ccc2c(c1)OCO2 (centres undefined)	0	73*	3	0	3	2
COc1ccc(NC(=O)N2CCCC2)cc1OC	1	10	5	0	·	·
COc1cccc(OC)c1C(=O)N1CCN(Cc2ccc(Br)cc2)CC1	0	64*	5	1	4	-2
Oc1c(Br)cc(CN2CCCCC2)c2cccnc12	0	92*	66*	-1	112*	101*
CCOC(=O)c1cc2c(c(CSc3nc4ccccc4c(=O)n3Cc3cccs3)c1)OCOC2	1	1	-9	0	·	·
Cc1ccc(NC(=S)N(CCCN2CCCC(C)C2)Cc2cccs2)cc1 (centres undefined)	-1	-2	-5	0	·	·
O=C1CCCN1CCCNCC(=O)N1c2ccccc2Sc2ccccc21	-1	76*	3	0	-16	-1
Oc1ccc(CNc2cccc(Cl)c2)c2cccnc12	-1	52*	15	-1	107*	100*
Cc1ccc(NC(=O)COc2ncnc3ccc(Br)cc23)cc1[N+](=O)[O-]	3	11	1	0	·	·
NC(=O)CSc1ccc(-c2ccccn2)nn1	0	82*	-3	0	73*	94*
O=C(COC(=O)C(c1ccccc1)c1ccccc1)c1ccccc1	0	3	-1	0	·	·
CCOC(=O)c1c(NC(=O)/C=C/c2ccco2)sc(C(=O)OC)c1C	0	2	-1	0	·	·
Clc1cc2nc(-c3ccco3)c(-c3ccco3)nc2cc1Cl	-1	21	-3	0	·	·
COC(=O)C1=CN(C)C=C(C(=O)OC)C1c1cccc(OCc2ccccc2)c1	0	-21	-16	2	·	·
O=C(NC1CCN(C(=O)Nc2ccccc2F)CC1)c1cccc(F)c1	-1	-5	-1	0	·	·
COc1ccccc1OCCN1CCN(C)CC1	1	73*	-6	0	5	9
O=C(C1CCN(c2ccc(N3CCOCC3)nn2)CC1)N1CCc2ccccc2C1	1	11	4	0	·	·
CNC(=O)NC(=O)COC(=O)[C@@H](NS(=O)(=O)c1ccccc1)C(C)C	-1	3	5	0	·	·
